Results with a measured potency or affinity are listed apart. The source made the active and inactive calls.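 How the source made its calls: active means a dose-response curve fit returns a half-maximal inhibitory concentration, extrapolated values included; inactive means the fit returns no such concentration.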
Molecular target: HMG-CoA reductase [Enterococcus faecalis] (UniProt Q9FD70)
Experiment: inhibitors of E. faecalis class II HMGR, confirmation, biochemical, Enterococcus faecalis (AID 1233)
Conditions: purified E. faecalis HMGR, NADPH absorbance 340 nm kinetics; series mostly up to 100 µM

outcome, inactive:
COc1ccc(N(C(C)C(=O)N/N=C/c2ccc(OC(C)C)cc2)S(C)(=O)=O)cc1 (stereo not drawn)
Cc1ccc(NC(=O)c2ccc3nc[nH]c3c2)c(O)c1
CC1CCN(c2cc(N)c(Cl)cc2[N+](=O)[O-])CC1
O=C(COC(=O)c1ccncc1)Nc1ccccc1
O=C(COC(=O)c1ccc[nH]c1=O)NC1CCCCCC1
COC(=O)C(C)n1cnc2c(nnn2-c2ccc(OC)cc2)c1=O (stereo not drawn)
COc1ccccc1Sc1ccccc1/C=N/NC(N)=O
NCCc1nnc(SCc2ccc(F)cc2)o1
CC(C)OC(=O)CC(NC(=O)OC(C)(C)C)c1ccccc1 (stereo not drawn)
COc1cc(Cn2c(=O)oc3ccc(C)cc32)ccc1OC(C)C
C=CCOC(=O)c1sc(NC(=O)c2ccco2)nc1C
COc1ccc(C(=O)NCCc2nnc(SCC(=O)Nc3ccccc3F)n2C)cc1
O=C(O)CCC(=O)NC(c1ccccc1)c1ccccc1
COc1ccc2c(c1)c(=O)c(C(=O)c1ccccc1)cn2Cc1ccc(C)cc1
COc1ccc(-c2cc(C(=O)Nc3c(C)nn(Cc4ccc(Cl)cc4)c3C)no2)cc1
CCN(CC)Cc1c(C(=O)N2CCc3ccccc3C2)nc2ccc(Cl)cn12
CCOC(=O)c1c(NC(=O)CSc2nnc(C)s2)sc2c1CCC(CC)C2 (stereo not drawn)
COc1ccc2c(C)cc(=S)[nH]c2c1
COc1ccc(CNC(=O)COC(=O)[C@H](Cc2c[nH]c3ccccc23)NC(=O)c2cccs2)cc1
Cc1ccc(Cl)cc1N=C(N)N=C(N)N
Cc1nn(Cc2ccc(Cl)cc2)c(Cl)c1/C=N/NC(=O)CNc1ccccc1F
C=CCn1cnc2c(nnn2-c2ccc(Cl)cc2)c1=O
CCS(=O)(=O)CCn1c([N+](=O)[O-])cnc1C
CCCCOC(=O)NCN1C(=O)C2C3C=CC(C3)C2C1=O (stereo not drawn)
Cc1nn(CCC(=O)NNC(=S)Nc2ccc([N+](=O)[O-])cc2)c(C)c1[N+](=O)[O-]
Cc1nnc(SCc2c(Cl)cccc2Cl)n(N)c1=O
CCC1CCCCN1C(=O)CCn1ccnc1 (stereo not drawn)
Cn1c(CO)cnc1SCc1ccc(F)cc1
O=C1c2ccccc2C(=O)N1CCC(O)C[N+](=O)[O-] (stereo not drawn)
O=C(COC(=O)CNC(=O)c1ccccc1F)Nc1ccc2c(c1)OCCO2
Brc1c(NC2=NCCN2)ccc2nccnc12
CCCCN(C(=S)Nc1cccc(C)c1C)c1c(N)n(CCC)c(=O)[nH]c1=O
O=C(Cn1cccc1C(=O)c1ccccc1)NCc1ccco1
O=c1cc(CSc2ccc([N+](=O)[O-])cc2)nc2sccn12
COc1ccccc1N1CCN(CC(=O)c2c(N)n(C)c(=O)n(C)c2=O)CC1
O=C(Nc1ccccn1)c1cccc(S(=O)(=O)N2CCOCC2)c1
COc1ccc(CCNC2=CC(=O)N(c3ccc(F)cc3)C2=O)cc1
O=C(NC(NC(=S)Nc1ccccc1C(=O)O)C(Cl)(Cl)Cl)c1ccccc1 (stereo not drawn)

Reference: PubChem BioAssay AID1233 (SRMLSC, 2008)
